In article PMC7862700, “An all-to-all approach to the identification of sequence-specific readers for epigenetic DNA modifications on cytosine”:

How the values were obtained:
Assay in all cases: DAPPL (digital affinity profiling via proximity ligation, sequencing); 10 mM Tris-HCl pH 7.5, 50 mM NaCl, 1 mM DTT, 4% glycerol, room temperature, 30 min; GST-TFs on glutathione beads, 16-mer random dsDNA library, 0.1% formaldehyde crosslink after washing; high values mean tight binding
Details in all cases: protein: recombinant; tags: N-terminal GST; dsDNA, one strand shown
FLI1 = biological target: T1, FLI1 (Homo sapiens, UniProt Q01543 1-452)
T1 sequence: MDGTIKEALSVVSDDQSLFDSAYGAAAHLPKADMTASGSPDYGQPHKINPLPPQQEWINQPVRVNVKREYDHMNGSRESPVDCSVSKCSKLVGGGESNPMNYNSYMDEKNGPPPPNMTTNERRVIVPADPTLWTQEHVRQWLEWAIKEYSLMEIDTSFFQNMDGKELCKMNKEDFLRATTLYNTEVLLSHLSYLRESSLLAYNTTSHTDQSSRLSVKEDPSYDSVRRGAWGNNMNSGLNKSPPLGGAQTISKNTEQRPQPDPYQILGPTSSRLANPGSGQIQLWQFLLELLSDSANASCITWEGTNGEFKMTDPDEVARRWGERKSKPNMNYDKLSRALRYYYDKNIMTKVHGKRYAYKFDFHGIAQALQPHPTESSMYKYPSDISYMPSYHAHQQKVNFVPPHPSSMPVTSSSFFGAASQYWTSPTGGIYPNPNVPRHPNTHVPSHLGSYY
Summary of the method: (§1)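 Each value of binding signal is a hexamer's read frequency for a factor divided by the same hexamer's frequency in the tag-only sample. Barcoded, bead-captured GST fusions of human transcription factors made in yeast were pooled with that sample and incubated with 200 nmole of a random double-stranded 16-mer DNA library in Tris/NaCl/DTT/glycerol buffer at room temperature for 30 min. Washing, 0.1% formaldehyde crosslinking, proximity ligation, PCR and Illumina NextSeq500 sequencing followed.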

ELK1 = biological target: T2, ELK1 (Homo sapiens, UniProt P19419 1-428)
T2 sequence: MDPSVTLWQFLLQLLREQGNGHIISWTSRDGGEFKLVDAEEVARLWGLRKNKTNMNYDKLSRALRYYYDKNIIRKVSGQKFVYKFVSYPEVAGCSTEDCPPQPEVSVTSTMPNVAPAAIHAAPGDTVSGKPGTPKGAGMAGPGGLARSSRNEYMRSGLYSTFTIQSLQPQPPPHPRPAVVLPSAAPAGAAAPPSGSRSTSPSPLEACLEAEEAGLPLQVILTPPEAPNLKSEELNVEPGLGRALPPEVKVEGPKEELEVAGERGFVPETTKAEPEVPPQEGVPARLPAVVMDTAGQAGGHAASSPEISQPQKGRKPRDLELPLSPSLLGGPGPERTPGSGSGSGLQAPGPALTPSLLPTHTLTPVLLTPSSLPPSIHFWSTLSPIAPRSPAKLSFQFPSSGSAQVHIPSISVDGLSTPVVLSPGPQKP
Summary of the method: as §1

GABPA = biological target: T3, GABPA (Homo sapiens, UniProt Q06546 1-454)
T3 sequence: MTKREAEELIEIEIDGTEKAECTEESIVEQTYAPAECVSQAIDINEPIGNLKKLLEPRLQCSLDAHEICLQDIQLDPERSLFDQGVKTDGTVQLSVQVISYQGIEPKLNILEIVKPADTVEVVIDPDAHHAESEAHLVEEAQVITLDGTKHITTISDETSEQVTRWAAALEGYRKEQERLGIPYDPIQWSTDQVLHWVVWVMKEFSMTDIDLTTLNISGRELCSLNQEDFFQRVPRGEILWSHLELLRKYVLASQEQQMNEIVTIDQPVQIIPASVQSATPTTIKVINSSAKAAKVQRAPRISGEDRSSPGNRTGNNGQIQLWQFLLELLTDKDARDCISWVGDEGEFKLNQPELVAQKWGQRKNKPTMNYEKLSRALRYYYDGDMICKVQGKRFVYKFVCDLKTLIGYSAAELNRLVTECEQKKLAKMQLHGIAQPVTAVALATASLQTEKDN
Summary of the method: as §1

ERG = biological target: T4, ERG (Homo sapiens, UniProt P11308 1-479)
T4 sequence: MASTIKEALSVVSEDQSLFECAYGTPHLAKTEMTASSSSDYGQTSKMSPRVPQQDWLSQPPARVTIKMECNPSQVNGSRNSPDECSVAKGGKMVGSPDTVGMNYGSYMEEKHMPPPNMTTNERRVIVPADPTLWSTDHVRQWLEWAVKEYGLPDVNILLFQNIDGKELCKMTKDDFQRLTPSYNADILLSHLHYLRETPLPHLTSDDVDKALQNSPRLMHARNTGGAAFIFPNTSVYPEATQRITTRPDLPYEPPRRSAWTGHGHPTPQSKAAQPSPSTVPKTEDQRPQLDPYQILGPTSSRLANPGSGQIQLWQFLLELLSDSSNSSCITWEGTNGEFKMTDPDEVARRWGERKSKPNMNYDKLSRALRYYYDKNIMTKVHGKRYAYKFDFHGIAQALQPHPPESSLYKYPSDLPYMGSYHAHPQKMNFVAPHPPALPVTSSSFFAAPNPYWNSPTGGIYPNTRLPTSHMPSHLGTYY
Summary of the method: as §1

ELF1 = ELF1 (Homo sapiens, UniProt P32519 1-619)
ELF1, sequence (P32519 whole entry): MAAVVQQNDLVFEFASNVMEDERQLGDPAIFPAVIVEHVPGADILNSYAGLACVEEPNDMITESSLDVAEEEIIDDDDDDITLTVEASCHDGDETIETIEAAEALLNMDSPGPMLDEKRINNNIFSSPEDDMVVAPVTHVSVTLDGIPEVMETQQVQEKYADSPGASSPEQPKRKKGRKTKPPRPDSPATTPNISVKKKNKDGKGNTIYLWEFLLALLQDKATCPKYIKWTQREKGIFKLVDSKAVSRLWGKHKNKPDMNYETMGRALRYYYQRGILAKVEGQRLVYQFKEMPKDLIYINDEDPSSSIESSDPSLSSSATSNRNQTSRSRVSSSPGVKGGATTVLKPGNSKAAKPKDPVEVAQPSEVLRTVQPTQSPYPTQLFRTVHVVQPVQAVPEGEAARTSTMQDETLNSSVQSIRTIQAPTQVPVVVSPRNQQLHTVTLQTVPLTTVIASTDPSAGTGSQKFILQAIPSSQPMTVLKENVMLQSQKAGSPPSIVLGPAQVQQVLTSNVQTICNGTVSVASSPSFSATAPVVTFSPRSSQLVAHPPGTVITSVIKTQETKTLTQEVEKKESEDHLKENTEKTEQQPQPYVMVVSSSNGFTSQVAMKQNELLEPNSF
Summary of the method: as §1

EHF = biological target: T5, EHF (Homo sapiens, UniProt Q9NZC4 1-300)
T5 sequence: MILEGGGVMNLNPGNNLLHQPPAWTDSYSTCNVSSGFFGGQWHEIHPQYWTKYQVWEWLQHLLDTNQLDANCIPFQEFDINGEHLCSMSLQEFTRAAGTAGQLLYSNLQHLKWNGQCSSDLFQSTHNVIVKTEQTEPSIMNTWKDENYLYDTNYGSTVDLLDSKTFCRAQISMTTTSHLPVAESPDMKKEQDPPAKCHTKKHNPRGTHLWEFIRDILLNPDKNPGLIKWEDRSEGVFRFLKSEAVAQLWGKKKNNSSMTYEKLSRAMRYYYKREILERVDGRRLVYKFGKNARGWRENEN
Summary of the method: as §1

SPI1 = SPI1 (Homo sapiens, UniProt P17947 1-270)
Summary of the method: as §1

SPIB = SPIB (Homo sapiens, UniProt Q01892 1-262)
SPIB, sequence (Q01892 whole entry): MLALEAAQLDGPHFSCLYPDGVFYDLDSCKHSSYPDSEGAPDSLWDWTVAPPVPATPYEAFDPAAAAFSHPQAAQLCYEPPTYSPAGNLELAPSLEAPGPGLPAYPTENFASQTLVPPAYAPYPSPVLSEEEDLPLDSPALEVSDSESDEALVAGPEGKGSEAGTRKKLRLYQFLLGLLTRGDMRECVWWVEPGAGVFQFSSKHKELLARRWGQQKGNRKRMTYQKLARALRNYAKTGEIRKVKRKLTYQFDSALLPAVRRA
Summary of the method: as §1

ELK3 = biological target: T6, ELK3 (Homo sapiens, UniProt P41970 1-407)
T6 sequence: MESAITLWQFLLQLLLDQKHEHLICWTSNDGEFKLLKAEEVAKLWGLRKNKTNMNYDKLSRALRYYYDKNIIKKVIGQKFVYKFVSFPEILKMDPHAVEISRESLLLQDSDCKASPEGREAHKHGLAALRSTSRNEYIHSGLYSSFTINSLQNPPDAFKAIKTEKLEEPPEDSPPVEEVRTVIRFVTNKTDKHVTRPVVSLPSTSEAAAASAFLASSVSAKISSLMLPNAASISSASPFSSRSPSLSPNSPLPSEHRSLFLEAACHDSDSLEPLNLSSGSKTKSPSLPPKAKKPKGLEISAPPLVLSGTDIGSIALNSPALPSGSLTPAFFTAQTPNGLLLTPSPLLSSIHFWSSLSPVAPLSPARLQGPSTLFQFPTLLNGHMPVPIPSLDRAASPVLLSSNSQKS
Summary of the method: as §1

FEV = biological target: T7, FEV (Homo sapiens, UniProt Q99581 1-238)
T7 sequence: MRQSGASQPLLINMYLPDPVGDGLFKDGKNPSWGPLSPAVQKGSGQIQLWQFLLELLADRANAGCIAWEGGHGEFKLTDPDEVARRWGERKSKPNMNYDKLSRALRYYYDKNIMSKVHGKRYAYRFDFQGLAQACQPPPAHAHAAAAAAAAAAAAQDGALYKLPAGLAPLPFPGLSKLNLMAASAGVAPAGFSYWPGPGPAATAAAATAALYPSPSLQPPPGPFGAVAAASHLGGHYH
Summary of the method: as §1

ETV5 = ETV5 (Homo sapiens, UniProt P41161 1-510)
ETV5, sequence (P41161 whole entry): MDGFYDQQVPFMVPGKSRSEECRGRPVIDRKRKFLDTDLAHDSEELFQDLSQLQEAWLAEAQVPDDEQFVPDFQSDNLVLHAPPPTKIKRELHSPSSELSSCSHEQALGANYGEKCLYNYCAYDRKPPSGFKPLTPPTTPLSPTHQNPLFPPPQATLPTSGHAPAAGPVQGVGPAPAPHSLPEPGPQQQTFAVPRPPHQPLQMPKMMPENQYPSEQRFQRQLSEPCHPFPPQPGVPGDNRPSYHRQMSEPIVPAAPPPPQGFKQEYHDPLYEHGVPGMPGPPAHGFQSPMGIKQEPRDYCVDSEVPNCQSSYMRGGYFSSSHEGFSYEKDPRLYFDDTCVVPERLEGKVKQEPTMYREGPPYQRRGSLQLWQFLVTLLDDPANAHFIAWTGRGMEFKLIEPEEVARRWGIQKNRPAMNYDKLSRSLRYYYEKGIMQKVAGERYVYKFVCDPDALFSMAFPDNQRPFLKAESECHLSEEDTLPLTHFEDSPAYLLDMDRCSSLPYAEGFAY
Summary of the method: as §1

SPIC = biological target: T8, SPIC (Homo sapiens, UniProt Q8N5J4 1-248)
T8 sequence: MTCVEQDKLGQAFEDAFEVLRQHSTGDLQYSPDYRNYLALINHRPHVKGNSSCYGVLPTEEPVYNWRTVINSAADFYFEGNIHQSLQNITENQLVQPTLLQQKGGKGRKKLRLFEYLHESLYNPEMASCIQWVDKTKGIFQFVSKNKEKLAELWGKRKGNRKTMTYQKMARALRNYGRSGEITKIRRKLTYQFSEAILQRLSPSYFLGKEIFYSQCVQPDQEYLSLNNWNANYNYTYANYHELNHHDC
Summary of the method: as §1

ELF4 = ELF4 (Homo sapiens, UniProt Q99607 1-663)
ELF4, sequence (Q99607 whole entry): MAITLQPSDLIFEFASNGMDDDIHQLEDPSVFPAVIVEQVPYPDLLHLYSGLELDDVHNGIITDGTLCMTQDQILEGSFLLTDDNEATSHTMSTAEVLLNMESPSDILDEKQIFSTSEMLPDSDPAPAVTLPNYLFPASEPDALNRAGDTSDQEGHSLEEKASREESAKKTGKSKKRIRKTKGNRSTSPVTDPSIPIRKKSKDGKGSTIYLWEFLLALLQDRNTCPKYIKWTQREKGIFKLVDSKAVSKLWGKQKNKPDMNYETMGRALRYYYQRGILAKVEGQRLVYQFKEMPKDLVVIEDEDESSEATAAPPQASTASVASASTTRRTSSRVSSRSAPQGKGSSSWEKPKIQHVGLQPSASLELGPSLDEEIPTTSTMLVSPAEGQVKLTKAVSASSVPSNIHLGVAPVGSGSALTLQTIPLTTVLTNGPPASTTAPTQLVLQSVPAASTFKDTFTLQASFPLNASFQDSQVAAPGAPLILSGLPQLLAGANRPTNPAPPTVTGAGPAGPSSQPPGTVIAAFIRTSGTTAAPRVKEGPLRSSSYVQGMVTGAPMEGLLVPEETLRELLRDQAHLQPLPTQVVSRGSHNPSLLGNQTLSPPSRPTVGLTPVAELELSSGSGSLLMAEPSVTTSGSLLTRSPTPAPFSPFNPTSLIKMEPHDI
Summary of the method: as §1

ELK4 = biological target: T9, ELK4 (Homo sapiens, UniProt P28324-2 1-405)
T9 sequence: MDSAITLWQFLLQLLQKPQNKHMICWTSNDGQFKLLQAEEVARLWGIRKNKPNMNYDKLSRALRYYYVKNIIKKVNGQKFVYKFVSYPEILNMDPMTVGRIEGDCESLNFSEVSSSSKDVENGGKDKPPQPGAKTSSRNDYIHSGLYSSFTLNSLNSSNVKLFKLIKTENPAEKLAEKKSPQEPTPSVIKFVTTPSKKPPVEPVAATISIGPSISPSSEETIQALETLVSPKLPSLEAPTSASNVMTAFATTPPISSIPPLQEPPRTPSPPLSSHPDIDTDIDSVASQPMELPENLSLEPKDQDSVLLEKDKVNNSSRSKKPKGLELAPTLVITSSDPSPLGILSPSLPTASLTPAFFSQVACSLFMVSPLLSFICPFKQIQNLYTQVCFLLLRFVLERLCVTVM
Summary of the method: as §1

ETV2 = biological target: T10, ETV2 (Homo sapiens, UniProt O00321 1-342)
T10 sequence: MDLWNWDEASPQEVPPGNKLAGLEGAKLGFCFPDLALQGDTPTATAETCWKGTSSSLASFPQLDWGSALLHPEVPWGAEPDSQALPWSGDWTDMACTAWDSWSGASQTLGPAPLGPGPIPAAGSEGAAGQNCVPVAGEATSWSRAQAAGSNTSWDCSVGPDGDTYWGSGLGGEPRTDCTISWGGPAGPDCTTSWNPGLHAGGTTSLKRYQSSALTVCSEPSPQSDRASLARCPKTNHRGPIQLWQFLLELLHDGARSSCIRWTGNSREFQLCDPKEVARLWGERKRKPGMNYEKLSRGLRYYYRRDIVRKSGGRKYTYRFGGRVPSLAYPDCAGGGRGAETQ
Summary of the method: as §1

ELF3 = biological target: T11, ELF3 (Homo sapiens, UniProt P78545 1-371)
T11 sequence: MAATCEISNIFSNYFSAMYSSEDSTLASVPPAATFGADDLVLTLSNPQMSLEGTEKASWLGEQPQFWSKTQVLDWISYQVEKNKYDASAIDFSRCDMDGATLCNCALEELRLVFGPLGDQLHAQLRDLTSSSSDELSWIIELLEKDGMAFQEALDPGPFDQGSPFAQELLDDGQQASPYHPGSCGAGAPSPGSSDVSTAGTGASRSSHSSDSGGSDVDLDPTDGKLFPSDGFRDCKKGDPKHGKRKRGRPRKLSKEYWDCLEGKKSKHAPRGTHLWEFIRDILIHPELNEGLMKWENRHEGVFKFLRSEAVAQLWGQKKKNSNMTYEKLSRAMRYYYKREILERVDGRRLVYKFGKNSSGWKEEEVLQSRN
Summary of the method: as §1

ETV1 = ETV1 (Homo sapiens, UniProt P50549 1-477)
ETV1, sequence (P50549 whole entry): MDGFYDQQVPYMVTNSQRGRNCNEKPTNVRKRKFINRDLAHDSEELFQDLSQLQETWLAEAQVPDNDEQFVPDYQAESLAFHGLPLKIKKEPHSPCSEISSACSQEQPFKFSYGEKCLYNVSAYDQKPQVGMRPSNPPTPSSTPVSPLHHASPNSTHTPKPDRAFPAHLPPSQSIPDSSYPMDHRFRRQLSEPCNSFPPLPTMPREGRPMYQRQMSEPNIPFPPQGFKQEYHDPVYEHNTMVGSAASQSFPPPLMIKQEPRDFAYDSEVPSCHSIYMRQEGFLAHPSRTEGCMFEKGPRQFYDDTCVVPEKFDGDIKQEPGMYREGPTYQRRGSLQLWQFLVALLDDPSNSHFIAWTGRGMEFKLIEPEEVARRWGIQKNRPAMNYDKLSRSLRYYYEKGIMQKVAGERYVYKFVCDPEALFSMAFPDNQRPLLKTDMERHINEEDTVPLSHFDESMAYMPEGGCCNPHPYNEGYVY
Summary of the method: as §1

| Sequence | binding signal (FLI1) | binding signal (ELK1) | binding signal (GABPA) | binding signal (ERG) | binding signal (ELF1) | binding signal (EHF) | binding signal (SPI1) | binding signal (SPIB) | binding signal (ELK3) | binding signal (FEV) | binding signal (ETV5) | binding signal (SPIC) | binding signal (ELF4) | binding signal (ELK4) | binding signal (ETV2) | binding signal (ELF3) | binding signal (ETV1) |
| --- | --- | --- | --- | --- | --- | --- | --- | --- | --- | --- | --- | --- | --- | --- | --- | --- | --- |
| CCACCC | 1.17 fold enrichment (6-mer frequency, TF over GST control) | 1.28 fold enrichment (6-mer frequency, TF over GST control) | 1.28 fold enrichment (6-mer frequency, TF over GST control) | 1.21 fold enrichment (6-mer frequency, TF over GST control) | 1.23 fold enrichment (6-mer frequency, TF over GST control) | 1.31 fold enrichment (6-mer frequency, TF over GST control) | 1.22 fold enrichment (6-mer frequency, TF over GST control) | 1.31 fold enrichment (6-mer frequency, TF over GST control) | 1.23 fold enrichment (6-mer frequency, TF over GST control) | 1.17 fold enrichment (6-mer frequency, TF over GST control) | 1.25 fold enrichment (6-mer frequency, TF over GST control) | 1.21 fold enrichment (6-mer frequency, TF over GST control) | 1.32 fold enrichment (6-mer frequency, TF over GST control) | 1.38 fold enrichment (6-mer frequency, TF over GST control) | 1.3 fold enrichment (6-mer frequency, TF over GST control) | 1.37 fold enrichment (6-mer frequency, TF over GST control) | 1.16 fold enrichment (6-mer frequency, TF over GST control) |
| AGCGAC | 1.09 fold enrichment (6-mer frequency, TF over GST control) | 1.15 fold enrichment (6-mer frequency, TF over GST control) | 1.09 fold enrichment (6-mer frequency, TF over GST control) | 1.23 fold enrichment (6-mer frequency, TF over GST control) | 1.17 fold enrichment (6-mer frequency, TF over GST control) | 1.23 fold enrichment (6-mer frequency, TF over GST control) | 1.06 fold enrichment (6-mer frequency, TF over GST control) | 1.16 fold enrichment (6-mer frequency, TF over GST control) | 1.04 fold enrichment (6-mer frequency, TF over GST control) | 1.19 fold enrichment (6-mer frequency, TF over GST control) | 1.13 fold enrichment (6-mer frequency, TF over GST control) | 1.19 fold enrichment (6-mer frequency, TF over GST control) | 1.19 fold enrichment (6-mer frequency, TF over GST control) | 1.25 fold enrichment (6-mer frequency, TF over GST control) | 1.22 fold enrichment (6-mer frequency, TF over GST control) | 1.01 fold enrichment (6-mer frequency, TF over GST control) | 1.12 fold enrichment (6-mer frequency, TF over GST control) |
